Laboratory results as given in PubChem BioAssay (NCI).
About 83,000 compounds went through this panel and 20% of them were active in at least one assay; those are over-represented in the sample as a whole.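 Activity criterion: percent growth below 10, measured after cells in 96-well plates were exposed to a single compound concentration for 48 hours.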 Active and inactive are the calls of the source.

Key:
Assay in all cases: NCI-60 one-dose screen, 48 h (100 = growth as untreated, 0 = no growth, -100 = all killed)
T-47D breast = system: T-47D breast
BT-549 breast = system: BT-549 breast
MDA-MB-435 melanoma = system: MDA-MB-435 melanoma
SW-620 colon = system: SW-620 colon
MCF7 breast = system: MCF7 breast
HCT-116 colon = system: HCT-116 colon
HCC-2998 colon = system: HCC-2998 colon
KM12 colon = system: KM12 colon
MDA-MB-468 breast = system: MDA-MB-468 breast

Measured: growth

c1ccc(CSc2nnc(-c3ccc4nc(-c5ccccc5)[nH]c4c3)o2)cc1
active: MDA-MB-435 melanoma; 10 µM unless noted 9.59% | MCF7 breast; 10 µM unless noted 1.53% | HCT-116 colon; 10 µM unless noted 2.99%
inactive: T-47D breast; 10 µM unless noted 15.4% | BT-549 breast; 10 µM unless noted 35.4% | SW-620 colon; 10 µM unless noted 10% | HCC-2998 colon; 10 µM unless noted 62% | KM12 colon; 10 µM unless noted 55%

Nc1nn2c(-c3cc4cc(Br)ccc4oc3=O)ccnc2c1N=Nc1ccc(Br)cc1
inactive: T-47D breast; 10 µM unless noted 29.2% | BT-549 breast; 10 µM unless noted 40.7% | MDA-MB-435 melanoma; 10 µM unless noted 69.5% | SW-620 colon; 10 µM unless noted 43.2% | MCF7 breast; 10 µM unless noted 39.5% | HCT-116 colon; 10 µM unless noted 16.2% | HCC-2998 colon; 10 µM unless noted 39.2% | KM12 colon; 10 µM unless noted 51.7%

COc1ccc(NC(=O)Nc2nc3ccc([N+](=O)[O-])cc3s2)cc1
inactive: BT-549 breast; 10 µM unless noted 17.9% | MDA-MB-435 melanoma; 10 µM unless noted 23% | SW-620 colon; 10 µM unless noted 15% | HCT-116 colon; 10 µM unless noted 10.3% | HCC-2998 colon; 10 µM unless noted 19.2%
active: T-47D breast; 10 µM unless noted 4.2% | MCF7 breast; 10 µM unless noted 0.377% | KM12 colon; 10 µM unless noted 3.81%

CC1CCc2c(sc3nc(SCC(=O)c4cccc([N+](=O)[O-])c4)n(-c4ccccc4)c(=O)c23)C1 (stereo not given)
inactive: T-47D breast; 10 µM unless noted 86.8% | BT-549 breast; 10 µM unless noted 94.5% | MDA-MB-435 melanoma; 10 µM unless noted 90.8% | SW-620 colon; 10 µM unless noted 71.1% | MCF7 breast; 10 µM unless noted 86.5% | HCT-116 colon; 10 µM unless noted 25% | HCC-2998 colon; 10 µM unless noted 105% | KM12 colon; 10 µM unless noted 93.5%

COc1ccc(N=Nc2c(N)nn3c(N)c(C#N)c(-c4ccc(C)cc4)nc23)cc1
active: T-47D breast; 10 µM unless noted 7.1%
inactive: BT-549 breast; 10 µM unless noted 56.2% | MDA-MB-435 melanoma; 10 µM unless noted 56.6% | SW-620 colon; 10 µM unless noted 67.2% | MCF7 breast; 10 µM unless noted 12.5% | HCT-116 colon; 10 µM unless noted 45.4% | HCC-2998 colon; 10 µM unless noted 73% | KM12 colon; 10 µM unless noted 43.5%

O=C(c1ccc(O)cc1)C1[C@H](c2ccc(Cl)cc2)[C@@H](c2ccccc2)NC12C(=O)Nc1ccc(Br)cc12 (stereo not given in full)
active: T-47D breast; 10 µM unless noted 2.46% | BT-549 breast; 10 µM unless noted -76.6% | MDA-MB-435 melanoma; 10 µM unless noted -41.1% | SW-620 colon; 10 µM unless noted -58.1% | MCF7 breast; 10 µM unless noted -22.1% | HCT-116 colon; 10 µM unless noted -75% | HCC-2998 colon; 10 µM unless noted -88.6% | KM12 colon; 10 µM unless noted -25.4%

CC/C(=C(\c1ccc(O)cc1)c1ccc(OCCN(C)C(=O)CCOCCNC(=O)c2ccc3c(c2)CN([C@@H]2CCC(=O)NC2=O)C3=O)cc1)c1ccccc1
active: BT-549 breast; 1 µM 9.93% | MDA-MB-468 breast; 10 µM 5.97%
inactive: T-47D breast; 1 µM 38.3% | T-47D breast; 10 µM 50.4% | BT-549 breast; 10 µM 39.3% | MDA-MB-435 melanoma; 1 µM 100% | MDA-MB-435 melanoma; 10 µM 95.4% | SW-620 colon; 1 µM 87% | SW-620 colon; 10 µM 83.6% | MCF7 breast; 1 µM 27.9% | MCF7 breast; 10 µM 24% | HCT-116 colon; 1 µM 92.7% | HCT-116 colon; 10 µM 94.8% | HCC-2998 colon; 1 µM 99% | HCC-2998 colon; 10 µM 103% | KM12 colon; 1 µM 102% | KM12 colon; 10 µM 103% | MDA-MB-468 breast; 1 µM 25.6%

O=C(/C=C1\C(=O)N(Cc2ccccc2)c2ccccc21)c1cc2ccccc2oc1=O
inactive: T-47D breast; 10 µM unless noted 40.3% | BT-549 breast; 10 µM unless noted 97.1% | MDA-MB-435 melanoma; 10 µM unless noted 107% | SW-620 colon; 10 µM unless noted 24.2% | MCF7 breast; 10 µM unless noted 29.8% | HCT-116 colon; 10 µM unless noted 82.9% | HCC-2998 colon; 10 µM unless noted 113% | KM12 colon; 10 µM unless noted 91.2%

Cn1cc(-c2cc(N)n3nc(-c4c[nH]c5ccccc45)cc3n2)c2ccccc21
active: T-47D breast; 10 µM unless noted -56.6% | BT-549 breast; 10 µM unless noted -92.5% | MDA-MB-435 melanoma; 10 µM unless noted -80.6% | SW-620 colon; 10 µM unless noted -87.1% | MCF7 breast; 10 µM unless noted -77.3% | HCT-116 colon; 10 µM unless noted -88% | HCC-2998 colon; 10 µM unless noted -77.1% | KM12 colon; 10 µM unless noted -80%

CCOc1ccccc1[C@H]1C(C(=O)c2ccc(Cl)cc2)C2(N[C@@H]1c1ccccc1)C(=O)Nc1ccc(Br)cc12 (stereo not given in full)
inactive: T-47D breast; 10 µM unless noted 13.2% | SW-620 colon; 10 µM unless noted 15.8%
active: BT-549 breast; 10 µM unless noted -67.7% | MDA-MB-435 melanoma; 10 µM unless noted -59.3% | MCF7 breast; 10 µM unless noted -11.9% | HCT-116 colon; 10 µM unless noted -92.6% | HCC-2998 colon; 10 µM unless noted -22% | KM12 colon; 10 µM unless noted -9.26%

CC/C(=C(\c1ccc(O)cc1)c1ccc(OCCN(C)C(=O)COCCNC(=O)Cc2ccc3c(c2)CN([C@@H]2CCC(=O)NC2=O)C3=O)cc1)c1ccccc1
active: T-47D breast; 10 µM 7.16% | BT-549 breast; 1 µM -25.9% | BT-549 breast; 10 µM -22.3% | MDA-MB-468 breast; 1 µM -11.7% | MDA-MB-468 breast; 10 µM -28.3%
inactive: T-47D breast; 1 µM 15.5% | MDA-MB-435 melanoma; 1 µM 97% | MDA-MB-435 melanoma; 10 µM 59.2% | SW-620 colon; 1 µM 57.5% | SW-620 colon; 10 µM 23.8% | MCF7 breast; 1 µM 33.4% | MCF7 breast; 10 µM 20% | HCT-116 colon; 1 µM 94.2% | HCT-116 colon; 10 µM 99.6% | HCC-2998 colon; 1 µM 64.5% | HCC-2998 colon; 10 µM 30.2% | KM12 colon; 1 µM 94.3% | KM12 colon; 10 µM 47.5%

N#C/C(=C1/C(=O)Nc2ccccc21)c1nnc(NC(=O)c2ccc(-n3c(=O)[nH]c4ccccc4c3=O)cc2)s1
active: T-47D breast; 10 µM unless noted 6.13% | MDA-MB-435 melanoma; 10 µM unless noted -85.5% | MCF7 breast; 10 µM unless noted 7.69%
inactive: BT-549 breast; 10 µM unless noted 12.1% | SW-620 colon; 10 µM unless noted 65.4% | HCT-116 colon; 10 µM unless noted 22.8% | HCC-2998 colon; 10 µM unless noted 32.5% | KM12 colon; 10 µM unless noted 21.4%

O=S(=O)(c1nc(-c2ccc(Br)cc2)oc1-c1ccc(Cl)cc1)N1CCCC(O)C1 (stereo not given)
inactive: T-47D breast; 10 µM unless noted 28.8% | BT-549 breast; 10 µM unless noted 76.1% | MDA-MB-435 melanoma; 10 µM unless noted 60% | SW-620 colon; 10 µM unless noted 57% | MCF7 breast; 10 µM unless noted 41.5% | HCT-116 colon; 10 µM unless noted 42.5% | HCC-2998 colon; 10 µM unless noted 33.8% | KM12 colon; 10 µM unless noted 39% | MDA-MB-468 breast; 10 µM unless noted 45.6%
